The values that follow come from the supplement of paper PMC11628255, “Interference of metal ions on the bioluminescent signal of firefly, Renilla, and NanoLuc luciferases in high-throughput screening assays” (Frontiers in Chemistry, 2024).

The test system of experiment [1] is Renilla luciferase (RLuc). In words: residual bioluminescent signal relative to negative (DMSO) control; higher = less interference (more residual luciferase signal). Summed up:
(§1)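 In triplicate wells of 384-well plates, each metal salt (0.01, 1 and 5 mM final, prepared in water) was pre-incubated with purified firefly, NanoLuc or Renilla luciferase for 10 min at room temperature in either screening or HEPES buffer. Readings of luminescence were taken 10 min after the substrate went in. The residual signal for a well is its luminescence relative to the mean of vehicle-only wells on the same plate, as a percentage.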

Experiment [2] has as its system NanoLuc luciferase (NLuc). The description is as above. Summed up: as §1
Where [3] appears, read: metal salt concentration 0.01 mM, HEPES conditions (100 mM HEPES, 0.05% BSA, 0.3 M sodium ascorbate, pH 7.5).
Setting [4] is: metal salt concentration 0.01 mM, screening conditions (50 mM Tris-HCl, […] KH2PO4, […] NaCl, 0.25 mM EDTA, 0.1% BSA, 0.3 M sodium ascorbate, pH 7.4).
Setting [5] is: metal salt concentration 1 mM, HEPES conditions (100 mM HEPES, 0.05% BSA, 0.3 M sodium ascorbate, pH 7.5).
[6] abbreviates: metal salt concentration 1 mM, screening conditions (50 mM Tris-HCl, […] KH2PO4, […] NaCl, 0.25 mM EDTA, 0.1% BSA, 0.3 M sodium ascorbate, pH 7.4).
Setting [7] is: metal salt concentration 5 mM, HEPES conditions (100 mM HEPES, 0.05% BSA, 0.3 M sodium ascorbate, pH 7.5).
Setting [8] is: metal salt concentration 5 mM, screening conditions (50 mM Tris-HCl, […] KH2PO4, […] NaCl, 0.25 mM EDTA, 0.1% BSA, 0.3 M sodium ascorbate, pH 7.4).
[9] abbreviates: metal salt concentration 0.01 mM, HEPES conditions (100 mM HEPES, 0.1% BSA, pH 7.5).
Where [10] appears, read: metal salt concentration 0.01 mM, screening conditions (PBS, 0.1% BSA, pH 7.4).
Setting [11] is: metal salt concentration 1 mM, HEPES conditions (100 mM HEPES, 0.1% BSA, pH 7.5).
[12] abbreviates: metal salt concentration 1 mM, screening conditions (PBS, 0.1% BSA, pH 7.4).
Setting [13] is: metal salt concentration 5 mM, HEPES conditions (100 mM HEPES, 0.1% BSA, pH 7.5).
[14] abbreviates: metal salt concentration 5 mM, screening conditions (PBS, 0.1% BSA, pH 7.4).

± gives the standard deviation of the averaged measurements.

As for `CC#N.CC#N.CC#N.CC#N.F[B-](F)(F)F.[Cu+]` [tetrakis(acetonitrile)copper(I) tetrafluoroborate], the residual bioluminescent signal in experiment [1] (setting [3]) was determined as 98.7 ± 11%; in experiment [1] (setting [4]) it was 103 ± 2.8%; in experiment [1] (setting [5]), 0.774 ± 0.32%; in experiment [1] (setting [6]) it was 0.538 ± 0.36%; in experiment [1] (setting [7]), 1.06 ± 0.76%; in experiment [1] (setting [8]), 0.628 ± 0.43%.

`[Cl-].[Na+]` [sodium chloride]: the residual bioluminescent signal in experiment [1] (setting [3]) was determined as 97.4 ± 13%; in experiment [1] (setting [4]), 91.3 ± 5.2%; in experiment [1] (setting [5]), 104 ± 18%; in experiment [1] (setting [6]) it was 88.6 ± 1.3%; in experiment [1] (setting [7]), 111 ± 5%; in experiment [1] (setting [8]), 94.4 ± 11%.

On to `O=S(=O)([O-])[O-].[Fe+2]` [iron(II) sulfate], for which the residual bioluminescent signal in experiment [2] (setting [9]) stood at 92.06 ± 0.82%; in experiment [2] (setting [10]), 97.1 ± 1.1%; in experiment [2] (setting [11]) it was 12.2 ± 3.3%; in experiment [2] (setting [12]), 29 ± 1.3%; in experiment [2] (setting [13]), 0.329 ± 0.23%; in experiment [2] (setting [14]), 1.15 ± 0.23%. For the same compound, the residual bioluminescent signal in experiment [1] (setting [3]) was determined as 83.1 ± 2.5%; in experiment [1] (setting [4]), 99.5 ± 4%; in experiment [1] (setting [5]) it was 2.25 ± 0.97%; in experiment [1] (setting [6]), 13.5 ± 2.4%; in experiment [1] (setting [7]), 0.704 ± 0.68%; in experiment [1] (setting [8]), 0.762 ± 0.34%.

For `O.O.O.O.O.O.O.O=S(=O)([O-])[O-].[Mg+2]` [magnesium sulfate], the residual bioluminescent signal in experiment [1] (setting [3]) was 85.7 ± 4.6%; in experiment [1] (setting [4]) it was 88.5 ± 5.2%; in experiment [1] (setting [5]), 99.3 ± 11%; in experiment [1] (setting [6]), 93.1 ± 12%; in experiment [1] (setting [7]), 97.7 ± 5.9%; in experiment [1] (setting [8]), 109 ± 27%.

In the case of `[Cl][Pt-2]([Cl])([Cl])[Cl].[K+].[K+]` [potassium tetrachloroplatinate(II)], the residual bioluminescent signal came out at 93.6 ± 1.9% in experiment [1] (setting [3]); 96.1 ± 1.4% in experiment [1] (setting [4]); 16.3 ± 9.4% in experiment [1] (setting [5]); 8.11 ± 2.9% in experiment [1] (setting [6]); 3.38 ± 2.1% in experiment [1] (setting [7]); 1.17 ± 0.82% in experiment [1] (setting [8]).

Take `O=C([O-])[O-].[Cs+].[Cs+]` [caesium carbonate]: the residual bioluminescent signal is 99.36 ± 0.78% in experiment [2] (setting [9]); 98.8 ± 6.6% in experiment [2] (setting [10]); 96.5 ± 3.1% in experiment [2] (setting [11]); 102 ± 3% in experiment [2] (setting [12]); 91.4 ± 3.5% in experiment [2] (setting [13]); 92.2 ± 2.9% in experiment [2] (setting [14]). For the same compound, the residual bioluminescent signal in experiment [1] (setting [3]) is 91.5 ± 6.8%; in experiment [1] (setting [4]), 94.9 ± 6.5%; in experiment [1] (setting [5]), 100 ± 11%; in experiment [1] (setting [6]), 93 ± 4.2%; in experiment [1] (setting [7]), 87.4 ± 1.1%; in experiment [1] (setting [8]), 87.8 ± 5.2%.

On to `[Cl][Fe]([Cl])[Cl]` [iron(III) chloride], for which the residual bioluminescent signal worked out at 90.2 ± 4% in experiment [2] (setting [9]); 93 ± 3% in experiment [2] (setting [10]); 0.54 ± 0.37% in experiment [2] (setting [11]); 53.4 ± 2.6% in experiment [2] (setting [12]); 0.188 ± 0.081% in experiment [2] (setting [13]); 0.189 ± 0.24% in experiment [2] (setting [14]). Also, the residual bioluminescent signal in experiment [1] (setting [3]) was determined as 91.5 ± 7.9%; in experiment [1] (setting [4]), 94.1 ± 10%; in experiment [1] (setting [5]), 2.32 ± 0.56%; in experiment [1] (setting [6]), 39.9 ± 12%; in experiment [1] (setting [7]), 0.985 ± 0.12%; in experiment [1] (setting [8]), 0.807%.

Consider `O.O.O.O.O.O.O.O.O.O.O=S(=O)([O-])[O-].[Na+].[Na+]` [sodium sulfate], for which the residual bioluminescent signal in experiment [2] (setting [9]) was found to be 96 ± 3.7%; in experiment [2] (setting [10]) it was 96.8 ± 5%; in experiment [2] (setting [11]), 96.8 ± 4%; in experiment [2] (setting [12]), 96 ± 4.3%; in experiment [2] (setting [13]) it was 98.4 ± 1.1%; in experiment [2] (setting [14]), 95.6 ± 4.4%. In addition, the residual bioluminescent signal in experiment [1] (setting [3]) is 112 ± 4.9%; in experiment [1] (setting [4]), 111 ± 1.9%; in experiment [1] (setting [5]), 75.1 ± 66%; in experiment [1] (setting [6]), 108 ± 9.8%; in experiment [1] (setting [7]), 118 ± 11%; in experiment [1] (setting [8]), 109 ± 13%.

For `[Cl][Fe][Cl]` [iron(II) chloride], the residual bioluminescent signal in experiment [1] (setting [3]) was found to be 62.9 ± 8.6%; in experiment [1] (setting [4]), 85.9 ± 6.2%; in experiment [1] (setting [5]), 1.9 ± 1.7%; in experiment [1] (setting [6]) it was 3.45 ± 1.9%; in experiment [1] (setting [7]) it was 0.774 ± 0.53%; in experiment [1] (setting [8]) it was 0.404 ± 0.27%.

For `O=C([O-])[O-].[K+].[K+]` [potassium carbonate], the residual bioluminescent signal in experiment [1] (setting [3]) amounted to 90.4 ± 4.2%; in experiment [1] (setting [4]) it was 88.9 ± 2.2%; in experiment [1] (setting [5]), 93.2 ± 9.6%; in experiment [1] (setting [6]), 92.2 ± 5.6%; in experiment [1] (setting [7]), 96.4 ± 7%; in experiment [1] (setting [8]) it was 76.8 ± 4.4%.

Turning to `O=S(=O)([O-])[O-].[Mn+2]` [manganese(II) sulfate], the residual bioluminescent signal in experiment [1] (setting [3]) amounted to 112 ± 9.2%; in experiment [1] (setting [4]), 103 ± 12%; in experiment [1] (setting [5]), 101 ± 3.7%; in experiment [1] (setting [6]) it was 102 ± 5.1%; in experiment [1] (setting [7]), 71.9 ± 9.5%; in experiment [1] (setting [8]), 108.6 ± 0.66%.
